Screening results (PubChem)
FMDV antiviral = antivirals against foot and mouth disease virus; FMDV antiviral cell-based qHTS; AID 1159524; 410,000 tested, 1.2% active; Potency, µM (top dose mostly 57.9 µM), hits mostly inhibitors; calls by dose curve; tested in HEK293T cells; further: read-out not given here; nearly all actives have a fitted effect of over 45% in size
HCMV antiviral = inhibitors of human cytomegalovirus. HFF cells, HCMV-luciferase reporter, 72 h; active compounds read low. AID 1259415. 410,000 tested, 4.5% active. activity change, negative = inhibition, % at 57.5 µM; in the data active means activity change below about -60%; inconclusive means no clear call, values can overlap the other calls; inactive means above about -39%
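Steps: HFFs plated, 16 h 37C; compounds added; HCMV-luciferase added to MOI 1 PFU/cell; 72 h 37C; OneGlo reagent, 5 min room temperature; luminescence read, normalized to controls.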
HCV inh = blocks hepatitis C virus. Huh7.5.1 HCVcc-Cre infection, luciferase reporter, 44 h. AID 651820. 340,000 tested, 3.4% active. Potency, µM (titrated, usually from 41.8 µM), actives largely listed as inhibitors
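A cell-based infection assay in which seeded cells (1,000 per well) receive test compound after 4 h, are inoculated with HCVcc-Cre at approximately 0.5 moi, and are incubated 44 h before luminescence detection.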
Giardia FBPA inh = blocks Giardia fructose-bisphosphate aldolase activity. A8B2U2. purified Giardia FBPA. Potency, µM (series often up to 59.6 µM), hits mostly inhibitors. 290,000 tested, 0.71% active; further: nearly all actives have a fitted effect of over 55% in size
Target sequence (A8B2U2 whole entry, looked up): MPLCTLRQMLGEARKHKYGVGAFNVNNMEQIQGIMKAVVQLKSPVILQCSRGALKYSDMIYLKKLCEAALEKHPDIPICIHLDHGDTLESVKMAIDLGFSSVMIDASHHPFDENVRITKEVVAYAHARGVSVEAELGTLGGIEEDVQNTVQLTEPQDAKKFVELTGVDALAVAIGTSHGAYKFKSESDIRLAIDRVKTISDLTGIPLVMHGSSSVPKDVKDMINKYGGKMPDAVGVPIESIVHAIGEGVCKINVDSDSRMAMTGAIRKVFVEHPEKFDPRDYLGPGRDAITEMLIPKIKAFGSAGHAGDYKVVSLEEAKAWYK
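40 nM FBPA preincubated 10 min at RT with compound (up to 57.5 uM final), then substrate plus GAPDH/TPI/NAD/arsenate coupling and diaphorase/resazurin added. Fluorescence read after 20 min at RT, 525/598 nm.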
Vaccinia Venus = vaccinia inhibition (Venus reporter); Vaccinia virus Venus reporter expression, fluorescence; Potency, µM (highest dose often 36.5 µM), actives largely listed as inhibitors; 330,000 tested, 0.46% active; AID 720580; calls by dose curve; tested in A549 cells; further: nearly all actives have a fitted effect of over 30% in size
VACV mCherry inh = inhibitors of vaccinia virus infection (mCherry reporter signal). Vaccinia virus mCherry reporter infection, fluorescence. Potency, µM (titrated, usually from 36.5 µM), actives largely listed as inhibitors. 310,000 tested, 0.63% active. AID 720579; calls by dose curve; tested in A549 cells; further: nearly all actives have a fitted effect of over 35% in size
Numbers stand for hits; i = inactive; ? = inconclusive; nt = no result shown; + = active, no number; [ ] = another dose, or the depositor's remark. A selection: hits, their analogues and other compounds. The true share with any hit is near 7.5%. Unless noted, the call rests on the fitted dose curve; in most records, active means well fitted curve in the direction sought with a large enough effect; inconclusive means small, poorly fitted or top-dose-only effect, or another doubt; inactive means no such curve, though single readings can be large; an effect the other way counts as inactive or inconclusive.

SMILES	FMDV antiviral	HCMV antiviral	HCV inh	Giardia FBPA inh	Vaccinia Venus	VACV mCherry inh
COc1ccc(-c2sc3cc(OC)c(OC)cc3c2C#CC2(O)CCCCC2)cc1	i	i	16µM	nt	i	?
O=C(/C=C/c1ccc(O)cc1)c1ccccc1O	i	nt	nt	i	i	i
COc1cccc(-c2nn3c(=O)cc(CN4CCN(C(=O)COc5ccccc5C)CC4)nc3s2)c1	3.5µM	i	nt	nt	i	?
CCCN1C(=O)COc2ccc(-c3n[nH]c(=O)c4ccccc34)cc21	?	-101.8	i	i	i	i
COc1ccc(CCNc2nnc(Sc3nnnn3-c3ccccc3)s2)cc1OC	28.2µM	-98.2	14.1µM	i	nt	nt
O=C1CC2(CCN(C(=O)c3cccc(Cl)c3)CC2)Oc2ccccc21	?	-99	i	nt	i	i
CN(Cc1ccc(Cl)cc1)C(=O)c1cc(S(=O)(=O)N2CCOCC2)ccc1N1CCCC1	i	i	i	nt	i	i
Cc1cccc(OCC(=O)NC(C)C(=O)N/N=C/c2c(OCc3ccccc3)ccc3ccccc23)c1 (stereo not given)	i	-73.5	7.94µM	i	nt	nt
COc1cccc(C(C)(O)c2nc(-c3ccc(F)cc3OC)cs2)c1 (stereo not given)	i	i	nt	nt	i	i
COC(=O)C1(O)CC(c2ccccc2)C(C(=O)c2ccccc2)N1c1ccc(Cl)cc1 (stereo not given)	nt	i	nt	nt	nt	nt
COc1ccc(C(=O)c2cn(Cc3ccc(C)cc3)c3cc4c(cc3c2=O)OCO4)cc1	i	-65	nt	nt	i[7.34 µM]	i[7.34 µM]
COC(=O)c1cccc(Nc2cc(C)nc(-c3ccccc3O)n2)c1	i	i	0.794µM	i	?	i
O=C(CSc1nc2ccsc2c(=O)n1Cc1ccccc1)NCc1ccco1	i	i	8.91µM	i	nt	nt
CCCCNc1nc(NCc2ccccc2)nc2ccccc12	?	i	nt	nt	?	?
Cc1ccc(NC(=O)c2cnn3c(C(F)F)cc(-c4ccccc4)nc23)cc1F	?	i	nt	nt	i	i
COc1ccc(N2CCN(C(CNS(=O)(=O)c3cc(F)ccc3F)c3cccnc3)CC2)cc1 (stereo not given)	i	-106.6	i	i	i	i
CCOc1ccc2nc3ccc4[nH]onc4c3c2c1	nt	?	2.5µM	nt	i	i
COc1ccccc1CN1CCOc2ccc(CN3CCC(Oc4cccnc4)CC3)cc2C1	i	nt	nt	nt	i	i
O=C1NC[C@H](CCCCN2CCN(CCc3ccc(O)cc3)C(=O)C2=O)N(CCc2ccc(O)cc2)C1=O	i	i	nt	nt	i	i
Cc1cc(=O)c2ccccc2n1CC(=O)NCc1ccccc1	?	-71.1	?	i	i	i
COc1ccc(NCc2nnc(SCC(=O)Nc3ccccc3)n2C)cc1	i	i	i	i	i	i
CCOC(=O)c1c(CC(C)C)csc1NC(=O)COC(=O)c1cc(OC)c(OC)cc1[N+](=O)[O-]	i	-71.5	i	i	nt	nt
Cc1nnc2nc(-c3ccccc3)nc(-c3ccccc3)n12	i	-79.7	?	i	i	i
CCOc1ccc(NC(=O)Cn2cc(C(=O)c3ccccc3)c(=O)c3cc4c(cc32)OCCO4)cc1	?	-104	nt	nt	i	i
COc1cc2c(NC3CCN(C)CC3)nc(N3CCCN(C)CC3)nc2cc1OCCN(C)CCN(C)C	nt	nt	nt	nt	i	i
SMILES	FMDV antiviral	HCMV antiviral	HCV inh	Giardia FBPA inh	Vaccinia Venus	VACV mCherry inh
Cc1ccc2nc3sc(C(=O)N4CCCc5ccccc54)c(N)c3cc2c1	i	-90	?	i	nt	nt
Cc1ccc(S(=O)(=O)C(CNS(=O)(=O)c2ccc(F)c(C)c2)c2cccs2)cc1 (stereo not given)	i	i	nt	nt	i	i
O=C(N/N=C/c1ccccc1O)c1ccncc1	i	i	?	nt	i	i
CC(=O)c1cc2c(cc1N/C(=N/S(=O)(=O)c1ccc(F)cc1)c1ccccc1)OCO2	i	i	nt	nt	i	i
CSCCC(NC(=O)c1ccccc1)C(=O)NCCCn1nc(C)cc1C (stereo not given)	i	i	i	nt	nt	nt
Cc1ccccc1C(=O)N1CCN(c2ccc(NC(=O)c3ccco3)cc2Cl)CC1	?	i	11µM	i	?	?
Cc1nc2ccccc2n1CC(=O)NC(C)C1CC2CCC1C2 (stereo not given)	?	-64.8	?	i	i	i
CN(C)/C=C(\C#N)c1nc2ccccc2[nH]1	nt	i	i	i	i	i
O=c1nc(Nc2ccc(OCc3ccccc3)cc2)sc2ncccc12	i	-88	i	i	i	0.79µM
CC(=O)c1cccc(NC(=O)c2ccc([N+](=O)[O-])o2)c1	i	-86.5	?	nt	i[7.34 µM]	i[7.34 µM]
